Pf Dd2 inh – Plasmodium falciparum Dd2 growth inhibition | P. falciparum Dd2 growth, SYBR Green, 72 h | Potency, µM (top dose mostly 28.9 µM), for inactives: at the highest dose activity, negative = inhibition, hits mostly inhibitors | hit rate 4.3% among 120,000 | AID 1347417; active = well fitted inhibition curve with a large enough effect;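 note: plate controls were DMSO vehicle for no effect and reference drug for full effect; nearly all actives have a fitted effect of over 65% in size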
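Readout: SYBR Green fluorescence, 485 nm excitation, 535 nm emission, after ~16 h lysis at 37C. Before that, Dd2-infected red cells (2.5% hematocrit) grew 72 h with compound, 29 uM top final concentration.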
Active calls of the source: *; i = inactive; [ ] = another dose, or the depositor's remark. This is one part of a sample in which hits are shown more often than they occur. Potency is the fitted concentration of half-maximal effect.

SMILES | Pf Dd2 inh
CCSc1ncc(-c2c(-c3ccccc3)ncn2CC[C@@H](C)CO)cn1 | -26%
CNC(=O)C1CCc2ncc(-c3ccsc3)n2C1 (stereo not given) | 3%
Cc1nc(-c2ccc(C(F)(F)F)cc2)cc([C@H]2CN3CC[C@H]2C[C@@H]3CNC(=O)C2CC2)n1 | i
C#C[C@H]1CN2CC[C@H]1C[C@@H]2CNS(=O)(=O)c1ccccc1 | i
O=C1CC(c2ccccc2)N(Cc2ccc(F)c(F)c2)CCCCCN1 (stereo not given) | 10µM*
O=C(c1cccc(F)c1)N1CCOc2ccc(CN3CCc4ccccc4C3)cc2C1 | 7.9µM*
CCc1ccc(C(=O)N2CCC(c3n[nH]c(=O)n3Cc3ccc(F)cc3)CC2)cc1 | -26%
COc1ccccc1-c1nc(C(=O)N(C)C)n2ccccc12 | -8%[44.1 µM]
O=[S+]1([O-])NCC2(CCN(CC3CC3)C2)Oc2ncccc21 (stereo not given) | 4%
CCNC(=O)NC[C@H]1C[C@@H]2CCN1C[C@@H]2c1cc(-c2ccc(N(C)C)cc2)nc(C)n1 | -4%[44.1 µM]
CCCCC(=O)N1CCC2(CC1)Nc1ccccc1NC2=O | -4%
CN1c2cccnc2CN(Cc2ccco2)CC[C@H]1CO | -15%[44.1 µM]
CC(C)CN1Cc2ccccc2-n2ccnc2C12CCN(C(=O)C(C)C)CC2 | -21%[5.79 µM]
Cn1nc(-c2ccc3ccccc3c2)cc1[C@H]1CN2CC[C@H]1C[C@@H]2COC(=O)Nc1cccc(C(F)(F)F)c1 | 21%
COc1cccc([C@@H]2CN(C(=O)CCCC(=O)O)C[C@H]2C(=O)O)c1 | 20%
OC1CCN(c2cc(C3CC(Nc4ncnc5sccc45)C3)ncn2)C1 (stereo not given) | -20%
O=C(Cc1c[nH]c2ncc(-c3cccnc3)cc12)NCc1cccc(F)c1 | 6.3µM*
COc1ccc(O)c(CN2CCCC(Nc3ccc(F)cc3)C2)c1 (stereo not given) | 2.8µM*
CCC(CC)n1c(=O)n(Cc2cc(C(C)C)no2)c2cc(C(=O)O)cnc21 | 8%
COC(=O)c1ccc2c(c1)nc1n2[C@@H](CNCc2ccc(S(C)(=O)=O)cc2)COC1 | -20%[44.1 µM]
COCCNC(=O)[C@@H]1C[C@H](Oc2cccnc2)CN1C(=O)Cc1c[nH]c2ccccc12 | 32%
COCC[C@]1(O)CCN(C(=O)c2cccc(OCC(N)=O)c2)C[C@H]1C | -5%
O=C1CCCCC(C(=O)NCc2ccc(Cl)cc2)N1 (stereo not given) | 11%
COc1ccc(Cl)cc1NC(=O)c1c(OC)cc(=O)n2c1CCCC2 | 50%
COCCC(=O)N1CCCCCCNC(=O)CC1c1ccccc1 (stereo not given) | 19%
SMILES | Pf Dd2 inh
OC1CCOC2(CCN(Cc3ccncc3)CC2)C1 (stereo not given) | 6%
CCCCc1c(C)nc2c(-c3ccc(Cl)cc3)c(C)[nH]n2c1=O | -19%
CCC(C)Cc1nccc(C2(c3ccccc3Cl)CCNCC2)n1 (stereo not given) | 4.5µM*
CC(C)c1ccc(CN2CCc3ncc(C(=O)Nc4ccccc4)n3CC2)cc1 | 13µM*
CN1CCN(C(=O)Cc2c[nH]c3ncc(-c4ccc5c(c4)OCO5)cc23)CC1 | -21%[44.1 µM]
Cc1cccc(NC(=O)c2ccc(Cn3nc(N4CCN(c5ccccc5)CC4)ccc3=O)o2)c1C | 11µM*
O=C(NC(Cc1ccncc1)C1CC(O)C1)c1cccc(N2CCNC2=O)c1 (stereo not given) | -2%
CC(C)C(=O)N1Cc2ccccc2CC2(CCCCN2Cc2cccnc2)C1 (stereo not given) | 13µM*
Cc1ccc(C(=O)N(CC(C)C)CC2CN(C(=O)c3ccc4c(c3)OCO4)CCO2)cc1 (stereo not given) | i
O=C(c1cccc(F)c1)N1CCC(Oc2cccnc2)C1 (stereo not given) | 1%
CCCCS(=O)(=O)c1oc(-c2ccc(F)cc2)nc1S(=O)(=O)c1ccc(C)cc1 | -3%
CCOc1ccc(N2CC(c3nc4ccccc4n3CCOc3ccc(CC)cc3)CC2=O)cc1 (stereo not given) | -27%
Cc1ccc(NC(=O)c2ccc(-c3cccc(Cl)c3C)o2)cc1 | 20%
CCOc1ccc(C2Cn3nnc(-c4nc(-c5ccc(F)cc5)no4)c3CO2)cc1 (stereo not given) | i
CCCn1c(C)cnc1CC1CCCN(S(=O)(=O)c2cn(C)cn2)C1 (stereo not given) | -9%
CCN1c2cc(C(=O)NCc3ccccc3Br)ccc2C(=O)N2CCCCC21 (stereo not given) | i
COc1cccc(-c2noc(-c3ccc(NCCn4cccn4)nc3)n2)c1OC | 13µM*
Cc1ccccc1NC(=O)CSc1nc2ccccc2c2nc(CCn3cncc3C)nn12 | -18%
CCOc1ccccc1NC(=O)Cn1c(-c2ccc(Cl)cc2)nc(C)c(CCO)c1=O | -2%
COc1ccc(NC(=O)c2c(C)oc3ccc(O)c(CN4CCCC(C)C4)c23)cc1Cl (stereo not given) | 0.4µM*
CCCn1ccc2oc(C)c(C(=O)N3CCN(c4ccc(F)cc4)CC3)c2c1=O | -13%

Bioassay records: PubChem BioAssay, National Center for Advancing Translational Sciences (NCATS)
